This is an account of results in PubChem BioAssay (NCI).

About 83,000 compounds went through this panel and 20% of them were active in at least one assay; those are over-represented in the sample as a whole.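 Values shown are percent growth following 48 h exposure of cells in 96-well plates to a single concentration of compound; below 10 was considered active.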 Values without a mark were called inactive. The source made the active and inactive calls.

The subject of this test is HL-60(TB) leukemia. Briefly: NCI-60 one-dose screen, 48 h (100 = growth as untreated, 0 = no growth, -100 = all killed). The note with it: 10 µM unless noted.

Regarding `COc1cc2nc(-c3ccc(C(F)(F)F)cc3)cc(OCCN3CCCCC3)c2cc1OC`, the growth is 58.6%.

Consider `CC(C)c1ccc(-n2c(=S)[nH]c3sc4c(c3c2=O)CCC(=O)C4)cc1`, for which the growth was 75.4%.

As for `Cc1cc(C(=O)Nc2cc(Nc3ncccc3-c3ncnc4nc[nH]c34)ccc2F)cc(C(F)(F)F)c1`, the growth is 25.1%.

Take `CN(Cc1cnc2nc(N)nc(N)c2n1)c1ccc(C(=O)N[C@@H](CCc2nn[nH]n2)c2nn[nH]n2)cc1`: the growth is 31.9%.

On to `O=C(/C=C/c1ccc(Oc2ccc(Br)cc2)cc1)c1ccc(Br)cc1`, for which the growth was 88%.

On to `C=C(C)[C@@H]1CC[C@]2(C(=O)N3CCNCC3)CC[C@]3(C)[C@H](CC[C@@H]4[C@@]5(C)C/C(=C/c6ccncc6)C(=O)C(C)(C)[C@@H]5CC[C@]43C)[C@@H]12`, for which the growth is 99.7%.

For the molecule `COc1ccc(O)c(N=Nc2nccs2)c1`, the growth is -22.5% (active).

`COc1ccc(-c2c(N)n[nH]c2-c2cc(OC)c(OC)c(OC)c2)cc1`: the growth was 15.3%.

With `C=CCCC(=O)N1C=CC(=O)[C@H](O)[C@@H]1/C=C/c1ccccc1`, the growth was 32.2% [100 µM].

Take `Cc1ccc(C)c(-c2csc(Nc3ccc(C)c(C)c3)n2)c1`: the growth is 34.4%.

On to `Cc1cccc(NC(=O)N/C(N)=N/c2nc3ccccc3s2)c1`, for which the growth was 5.69% (active).

Turning to `CC(C)CN1CC(C(=O)Nc2ccc3c(c2)-c2ccccc2C3)CC1=O` (centres undefined), the growth was 91.7% [50 µM].

Turning to `Nc1nc(-c2cccc(Br)c2)cc(-c2cc3ccccc3oc2=O)n1`, the growth is 100%.

Take `Cc1nc2ccccc2c(/C=C/c2ccc(C(F)(F)F)cc2)c1C(=O)/C=C/c1ccccc1`: the growth is -19% (active).

Regarding `O=C1/C(=C\c2cccc(OCCCCCOc3ccc(Cl)cc3)c2)N=C2SCCCN12`, the growth is 36%.

With `Cn1c(=O)c2nc3c(=O)n(C)c(=O)n(C)c3nc2n(C)c1=O`, the growth was 85.1%.

For `O=c1[nH]c(-c2ccccn2)nc2sc3c(c12)CCCCC3`, the growth was 21.8%.

In the case of `BrC1CC(Br)c2c1c1c(c3c2C(Br)CC3Br)C(Br)CC1Br` (centres undefined), the growth was 55.7%.

With `CN(C)CCOC(=O)Nc1ccc(Cc2ccc(NC(=O)OCCN(C)C)cc2)cc1`, the growth is 52.8% [100 µM].

`COc1ccc(/C=C/C(=O)/C=C/c2cc3ccccc3[nH]c2=O)cc1`: the growth was 62.9%.

For `Cc1cc(Cc2cc(C)cc(C(C)(C)C)c2O)c(O)c(C(C)(C)C)c1`, the growth was 59.3%.

In the case of `O=C1/C(=C/c2ccc([N+](=O)[O-])o2)Oc2ccc(Br)cc21`, the growth was 43.2%.

Regarding `Brc1ccc(Cn2nnnc2-c2ccn(-c3ccccc3)n2)cc1`, the growth was 69.1%.

Regarding `COc1ccc(/C(C)=N/NC(=O)CSc2nc3ccccc3c(=O)n2CCc2ccc(S(N)(=O)=O)cc2)cc1`, the growth was 76.7%.

In the case of `Cc1n(Cc2ccc3ccccc3n2)cc[n+]1Cc1ccc2ccccc2n1`, the growth was 34.2%.

For `CSc1nc(-c2cccc(NC(=O)CCl)c2)c(C#N)c(=O)n1C`, the growth is -22.1% (active).

For the molecule `O=C(CN1CCCCC1)Nc1ccc2oc(=O)ccc2c1`, the growth is 78.1%.

For `C=CCOC(=O)C1=C(C)NC2=C(C(=O)CCC2)C1c1ccc(F)cc1` (centres undefined), the growth is 87.8%.

`Cc1cc2ccccc2nc1-c1ccccc1F`: the growth is 97.4%.

With `COc1cccc(-c2nc3sccn3c2-c2cccc(S(C)(=O)=O)c2)c1`, the growth was 98.3%.

Take `c1ccc(CCNc2ncnc3[nH]ncc23)cc1`: the growth was 79.6%.

Regarding `O=C(CSc1nc2ccc([N+](=O)[O-])cc2[nH]1)Nc1ccc(Br)cc1`, the growth was 39.4%.

Turning to `C[C@@H](Oc1cc(-c2cnn(C3CCNCC3)c2)cnc1N)c1c(Cl)ccc(F)c1Cl`, the growth was -59.4% (active).

Consider `CN(C)c1ccc2[nH]c3c(C(N)=O)cc(=O)c(=O)c=3oc2c1`, for which the growth was -2.19% (active).

In the case of `CC(=O)[C@@]1(O)[C@H](C)C[C@H]2[C@@H]3C=C(C)C4=Cc5c(cnn5-c5ccccc5)C[C@]4(C)[C@H]3[C@@H](O)C[C@@]21C`, the growth is -16% (active).

Consider `Cc1ccc(/C=C/C(=O)c2cccc(OCCCOc3cccc(C(=O)/C=C/c4ccc(C)cc4)c3)c2)cc1`, for which the growth is 57.6%.

As to `O=C(c1ccc(/C=C/c2n[nH]c3ccccc23)cc1)N1CCNCC1`, the growth is 31.7%.

On to `Cc1ccc2c(n1)C(=O)C(Br)=C(C1CCCC1)C2=O`, for which the growth was 76.1%.

In the case of `CN1CCN(CCCOc2ccc3ncnc(Nc4ccc(Oc5cccc(C(F)(F)F)c5)c(Cl)c4)c3c2)CC1`, the growth was -45.9% (active).
